{"source": "PubChem BioAssay AID1626", "about": "(SRMLSC, 2009)", "note": "Screen size: about 220,000 compounds; about 2,000 (0.91%) were called active. About 2% were inconclusive and are not listed. Rule as the data show it: inconclusive = inhibition above about 80% without an active follow-up result; inactive = below that; test concentration not stated here. A selection follows. Potency and affinity values are given separately."}
{"test": "M. tuberculosis H37Rv growth inhibitors, H37Rv strain (AID 1626);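 also: bacteria incubated seven days before Alamar blue readout; 0% = bacteria only wells and 100% = bacteria with antibiotic wells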", "settings": "active compounds read high, concentration not given here"}
{"smiles": "O=C(O)c1ccc(O)c(N2C(=O)Nc3ccccc3N2O)c1", "inhibition": "-1.41% (inactive)"}
{"smiles": "CC[C@@H]1C=C(C)C[C@H](C)C[C@H](OC)[C@H]2O[C@@](O)(C(=O)C(=O)N3CCCC[C@H]3C(=O)O[C@H](/C(C)=C/[C@@H]3CC[C@@H](O)[C@H](OC)C3)[C@H](C)[C@@H](O)CC1=O)[C@H](C)C[C@@H]2OC", "inhibition": "5.69% (inactive)"}
{"smiles": "Fc1cccc(CSc2nc3ncc(Cl)cc3[nH]2)c1", "inhibition": "-0.1% (inactive)"}
{"smiles": "CCc1[nH]c(=S)c(C#N)c2c1CCCC2", "inhibition": "-2.7% (inactive)"}
{"smiles": "COc1cc2cc(/C=C/C(=O)c3ccco3)c(Cl)nc2cc1OC", "inhibition": "-1.16% (inactive)"}
{"smiles": "Cc1cccc2cc(/C=C/C(=O)c3ccco3)c(Cl)nc12", "inhibition": "7.5% (inactive)"}
{"smiles": "Cc1ccc(N/C=C/C(=O)c2ccco2)c(O)c1", "inhibition": "-2.39% (inactive)"}
{"smiles": "CCOc1ccc2nc(Cl)c(/C=C/C(=O)c3ccco3)cc2c1", "inhibition": "21.5% (inactive)"}
{"smiles": "Cc1nc([N+](=O)[O-])cn1CC(=O)NCCCO", "inhibition": "8.65% (inactive)"}
{"smiles": "Cc1ccc(-n2c(CNC(=O)c3cccs3)nnc2SCC(=O)NO)cc1", "inhibition": "2.75% (inactive)"}
{"smiles": "COC(=O)c1ccc(CN2CCN(Cc3ccccc3)C(CCO)C2)cc1", "note": "(stereo not drawn)", "inhibition": "-3.82% (inactive)"}
{"smiles": "COc1ccc(N(C(=O)c2ccco2)C(C(=O)NC2CCCC2)c2ccc(N(C)C)cc2)cc1OC", "note": "(stereo not drawn)", "inhibition": "-5.56% (inactive)"}
{"smiles": "Cc1ccccc1-c1cc2nc(-c3ccc([N+](=O)[O-])cc3)cc(=O)n2[nH]1", "inhibition": "-6.76% (inactive)"}
{"smiles": "O=c1cc(-c2ccccc2)nc2c(-c3ccccc3)c(C(F)(F)F)[nH]n12", "inhibition": "2.66% (inactive)"}
{"smiles": "CCCc1cc(=O)n2[nH]c(C)c(-c3ccccc3)c2n1", "inhibition": "11.9% (inactive)"}
{"smiles": "COC(=O)Cc1cc(=O)n2[nH]c(C)c(-c3ccccc3)c2n1", "inhibition": "-0.6% (inactive)"}
{"smiles": "COc1ccc(CCNCC(O)c2ccccc2)cc1", "note": "(stereo not drawn)", "inhibition": "-12.7% (inactive)"}
{"smiles": "CC(NC(=O)c1ccccc1NC(=O)c1ccncc1)c1ccccc1", "note": "(stereo not drawn)", "inhibition": "6.19% (inactive)"}
{"smiles": "CC(C)OC(=O)/C(=C\\c1cccc2ccccc12)NC(=O)c1ccccc1", "inhibition": "11.6% (inactive)"}
{"smiles": "N/C(=N\\OC(=O)c1ccc(Cl)cc1)c1[nH]ncc1Br", "inhibition": "-8.82% (inactive)"}
{"smiles": "CC(C)(C)NC(=O)c1ccc2c(c1)N(CC(=O)N1CCN(c3ccc(F)cc3)CC1)C(=O)C(C)(C)O2", "inhibition": "8.11% (inactive)"}
{"smiles": "O=C(O)c1cccc(S(=O)(=O)Nc2ccccc2N2CCOCC2)c1", "inhibition": "-1.57% (inactive)"}
{"smiles": "Cc1cccc(C(=O)O/N=C(\\N)Cc2ccc([N+](=O)[O-])cc2)c1", "inhibition": "7.62% (inactive)"}
{"smiles": "COc1ccccc1C1(CCN=Cc2ccc(N(C)C)cc2)CCOC(C)(C)C1", "note": "(stereo not drawn)", "inhibition": "2.7% (inactive)"}
{"smiles": "CCC(=O)/C=C1\\Sc2ccc(OC)cc2N1CCO", "inhibition": "-14.1% (inactive)"}
{"smiles": "CCC(/C=C1\\Sc2ccc(OC)cc2N1CC)=C\\c1sc2ccc(OC)cc2[n+]1CCCS(=O)(=O)[O-]", "inhibition": "0.61% (inactive)"}
{"smiles": "O=C(NC1CCS(=O)(=O)C1)C1C2CC3CC(C2)CC1C3", "note": "(stereo not drawn)", "inhibition": "0.76% (inactive)"}
{"smiles": "O=C1CCCC(=O)C1Sc1ccc(Cl)cc1", "inhibition": "3.4% (inactive)"}
{"smiles": "COc1ccc(N=C/C=C2\\C=C(c3ccccc3)OC(C)(C)O2)cc1", "inhibition": "76.4% (inactive)"}
{"smiles": "CC1(C)OC(c2ccccc2)=C/C(=C/C=Nc2ccccc2)O1", "inhibition": "-2.83% (inactive)"}
{"smiles": "C1CSC2(N1)C1CC3CC2CC(C1)C31NCCS1", "note": "(stereo not drawn)", "inhibition": "-4.53% (inactive)"}
{"smiles": "Cc1cc(C)cc(NC(=O)c2ccccc2CC[N+](=O)[O-])c1", "inhibition": "58.2% (inactive)"}
{"smiles": "CC(C)(C)c1ccc(C(=O)NCCN2CCCC2)cc1", "inhibition": "-0.48% (inactive)"}
{"smiles": "O=C(NCCCN1CCN(CCCNC(=O)c2ccc(F)cc2)CC1)c1ccc(F)cc1", "inhibition": "-9.24% (inactive)"}
{"smiles": "CCOC(=O)c1ccc(NC(=O)NCCc2ccccc2OC)cc1", "inhibition": "5.79% (inactive)"}
{"smiles": "CCN(CC)C(=O)c1c(C)[nH]c(=S)c(C#N)c1-c1ccco1", "inhibition": "-4.78% (inactive)"}
{"smiles": "Brc1ccc(-c2cn3cccnc3n2)cc1", "inhibition": "-1.72% (inactive)"}
{"smiles": "Brc1ccc(-c2cn3ccccc3n2)cc1", "inhibition": "-4.5% (inactive)"}
{"smiles": "O=C1CCC(=O)N1CNc1cccnc1", "inhibition": "-9.49% (inactive)"}
{"smiles": "O=C1C2=C(CCCC2)C(=O)N1CNc1ccccc1", "inhibition": "-13.7% (inactive)"}
{"smiles": "CCn1c(=S)sc2c(=O)n(-c3ccccc3)c(=S)[nH]c21", "inhibition": "-1.81% (inactive)"}
{"smiles": "COc1ccc(C(=O)N2CCN(c3ccccc3OC)CC2)cc1", "inhibition": "0.49% (inactive)"}
{"smiles": "O=C(O)/C=C/c1ccc(S(=O)(=O)NCc2cccnc2)cc1", "inhibition": "-0.59% (inactive)"}
{"smiles": "CN(CC(O)COC(c1ccccc1)c1ccccc1)C1CCCCC1", "note": "(stereo not drawn)", "inhibition": "5.91% (inactive)"}
{"smiles": "CC1CCCC(NC(=O)CSc2ccc(F)cc2)C1C", "note": "(stereo not drawn)", "inhibition": "-2.7% (inactive)"}
{"smiles": "Cc1cc([N+](=O)[O-])nn1CCCC(=O)Nc1cc(Oc2ccccc2)cc([N+](=O)[O-])c1", "inhibition": "33.1% (inactive)"}
{"smiles": "Cc1nn(CCCC(=O)Nc2cc(Oc3ccccc3)cc([N+](=O)[O-])c2)c(C)c1[N+](=O)[O-]", "inhibition": "4.46% (inactive)"}
{"smiles": "Cc1ccc(C)c(Oc2cc(NC(=O)CCCn3nc(C)c([N+](=O)[O-])c3C)cc([N+](=O)[O-])c2)c1", "inhibition": "5.87% (inactive)"}
{"smiles": "Cc1c(Cl)c([N+](=O)[O-])nn1CCCC(=O)Nc1cccc(Cl)c1", "inhibition": "-0.67% (inactive)"}
{"smiles": "Cc1cc([N+](=O)[O-])nn1CCCC(=O)Nc1cc(Oc2ccc(F)cc2)cc([N+](=O)[O-])c1", "inhibition": "76% (inactive)"}
{"smiles": "Cc1ccccc1Oc1cc(NC(=O)CCCn2nc(C)c([N+](=O)[O-])c2C)cc([N+](=O)[O-])c1", "inhibition": "4.71% (inactive)"}
{"smiles": "CN1CCC(C2(O)c3ccccc3CCc3ccccc32)CC1", "inhibition": "-4.72% (inactive)"}
{"smiles": "Cc1ccc(-c2nn(-c3ccccc3)cc2/C=N/NC(=O)CSc2nnc(C)n2-c2ccccc2)cc1", "inhibition": "5.75% (inactive)"}
{"smiles": "COc1cc(NC(=O)CCCc2c[nH]c3ccccc23)cc(OC)c1", "inhibition": "13% (inactive)"}
{"smiles": "COc1ccc(/C=N/NC(=O)c2cc(C34CC5CC(CC(C5)C3)C4)[nH]n2)cc1OC", "inhibition": "-1.09% (inactive)"}
{"smiles": "COCCN1C(=O)N[C@@H](c2cccc(F)c2)C(C(=O)OC)=C1C", "inhibition": "-7.87% (inactive)"}
{"smiles": "CC(=O)c1ccc(NC(=O)C(NC(=O)c2ccccc2)=C(C)C)cc1", "inhibition": "-4.51% (inactive)"}
{"smiles": "Cc1cccc2nc(-c3cccnc3)c(Nc3ccccc3)n12", "inhibition": "-0.36% (inactive)"}
{"smiles": "Clc1ccc(-c2nc3ncccn3c2Nc2ccc3c(c2)OCO3)cc1", "inhibition": "7.95% (inactive)"}
{"smiles": "Cc1ccc2nc(-c3ccco3)c(Nc3ccccc3)n2c1", "inhibition": "2.97% (inactive)"}
{"smiles": "Cc1ccccc1Nc1c(-c2ccncc2)nc2ccc(Cl)cn12", "inhibition": "-2.88% (inactive)"}
{"smiles": "Cc1ccc2nc(-c3cccnc3)c(Nc3ccccc3C)n2c1", "inhibition": "5.59% (inactive)"}
{"smiles": "Cc1cccc2nc(-c3ccco3)c(Nc3ccccc3)n12", "inhibition": "-7.83% (inactive)"}
{"smiles": "Cc1ccc2nc(-c3ccncc3)c(Nc3ccccc3)n2c1", "inhibition": "2.3% (inactive)"}
{"smiles": "Clc1ccc(-c2nc3cnccn3c2Nc2ccc3c(c2)OCO3)cc1", "inhibition": "31% (inactive)"}
{"smiles": "CCN1CCN(C(=O)COc2ccc3c(c2)C(=O)CC2(CCN(C(C)=O)CC2)O3)CC1", "inhibition": "-8.68% (inactive)"}
{"smiles": "CCOC(=O)C1CCN(C(=O)CSc2ccc(Cl)cc2)CC1", "inhibition": "1.63% (inactive)"}
{"smiles": "O=C(c1ccc([N+](=O)[O-])c(CS(=O)(=O)c2ccc(Cl)cc2)c1)N1CCCCC1", "inhibition": "3.1% (inactive)"}
{"smiles": "CCOC(=O)CSc1ccc2nnc(CCNS(=O)(=O)c3ccc(C)cc3)n2n1", "inhibition": "4.15% (inactive)"}
{"smiles": "Cc1oc(C(C)(C)C)c(CN2CCCC2)c1C(=O)O", "inhibition": "5.71% (inactive)"}
{"smiles": "Cc1cccc(-c2nnc(SCC#N)n2C)c1", "inhibition": "1.96% (inactive)"}
{"smiles": "CCOC(=O)c1cc(C(C)(C)C)nc(SC)c1C#N", "inhibition": "0.56% (inactive)"}
{"smiles": "COc1ccc(C(O)P(=O)(OCC(C)C)OCC(C)C)c(OC)c1", "note": "(stereo not drawn)", "inhibition": "5.08% (inactive)"}
{"smiles": "Cc1cc(C)n2nc(C(=O)Nc3nccs3)nc2n1", "inhibition": "-4.36% (inactive)"}
{"smiles": "O=c1c2c3c(sc2nc2sc(CN4CCOCC4)cn12)CCCC3", "inhibition": "-5.88% (inactive)"}
{"smiles": "CC(=O)Nc1c(C(=O)C2CC2)oc2ccccc12", "inhibition": "8.66% (inactive)"}
{"smiles": "O=C(O)CCSCC(=O)Nc1c(C(=O)C2CC2)oc2ccccc12", "inhibition": "-2.71% (inactive)"}
{"smiles": "CC1(C)Cc2ccccc2C(N/N=C/c2ccc([N+](=O)[O-])cc2)=N1", "inhibition": "3.59% (inactive)"}
{"smiles": "CSCCC(NC(=O)c1ccc([N+](=O)[O-])cc1Cl)C(=O)OCC(=O)NCCCc1ccccc1", "note": "(stereo not drawn)", "inhibition": "-2.31% (inactive)"}
{"smiles": "CC(=O)Nc1ccccc1-c1ccc(C)o1", "inhibition": "-8.39% (inactive)"}
{"smiles": "Cc1cnc(C(=O)Nc2ccccc2-c2ccc(C)o2)cn1", "inhibition": "-0.7% (inactive)"}
{"smiles": "CCC(=O)N(C)CCc1cc2c(c(OC)c1/C=N/NC(=O)[C@H]1C[C@@H]1c1ccccc1)OCO2", "inhibition": "-2.15% (inactive)"}
{"smiles": "CN(C)c1ccc(NC(=S)NC(=O)/C=C/c2ccc(Cl)cc2)cc1", "inhibition": "5.85% (inactive)"}
{"smiles": "COc1cc(C(CCN2CCOCC2)c2c(OC)cc(OC)c3c(C)cc(=O)oc23)cc(OC)c1OC", "note": "(stereo not drawn)", "inhibition": "-15.3% (inactive)"}
{"smiles": "COc1cc(C(CCN2CCCC2)c2c(OC)cc(OC)c3c(C)cc(=O)oc23)cc(OC)c1OC", "note": "(stereo not drawn)", "inhibition": "-6.56% (inactive)"}
{"smiles": "COc1cc(C(CCN2CCCC2)c2c(OC)cc(OC)c3ccc(=O)oc23)cc(OC)c1OC", "note": "(stereo not drawn)", "inhibition": "-13% (inactive)"}
{"smiles": "COc1cc(C(CCN2CCCCC2)c2c(OC)cc(OC)c3c(C)cc(=O)oc23)cc(OC)c1OC", "note": "(stereo not drawn)", "inhibition": "-3.67% (inactive)"}
{"smiles": "Cn1nc(-c2ccc(OCC(N)=O)cc2)c2ccccc2c1=O", "inhibition": "9.43% (inactive)"}
{"smiles": "O=S(=O)(Nc1ccc(-c2cn3ccsc3n2)cc1)c1ccc2c(c1)OCCO2", "inhibition": "-7.36% (inactive)"}
{"smiles": "O=C(O)c1cccc(CSc2ncn[nH]2)c1", "inhibition": "3.99% (inactive)"}
{"smiles": "CCn1ccnc1CN(C)Cc1cn(-c2ccccc2)nc1-c1ccc(OC)cc1F", "inhibition": "15% (inactive)"}
{"smiles": "CN(Cc1ncc[nH]1)Cc1cn(-c2ccccc2)nc1-c1ccc2c(c1)OCO2", "inhibition": "6.67% (inactive)"}
{"smiles": "CCn1ccnc1CNCc1cn(-c2cc(C)ccc2C)nc1-c1ccccc1", "inhibition": "72% (inactive)"}
{"smiles": "Cc1ccc(-n2cc(CN(C)CCc3cn[nH]c3)c(-c3cccc(C)c3)n2)cc1", "inhibition": "6.61% (inactive)"}
{"smiles": "Cc1ccc(-n2cc(CN(C)Cc3nccn3C)c(-c3ccc(F)cc3)n2)cc1", "inhibition": "60.4% (inactive)"}
{"smiles": "Cc1ccc(C)c(-n2cc(CNCCCn3cccn3)c(-c3ccccc3)n2)c1", "inhibition": "-1.54% (inactive)"}
{"smiles": "CN(Cc1cn(-c2ccccc2)nc1-c1ccc2c(c1)OCO2)Cc1nccn1C", "inhibition": "2.66% (inactive)"}
{"smiles": "Cc1ccc(-n2cc(CN3CCN(Cc4nccn4C)CC3)c(-c3cccc(C)c3)n2)cc1", "inhibition": "-0.87% (inactive)"}
